Measured values reported in PubChem BioAssay (NCI).
This is part of a sample that, as a whole, favours compounds with a hit. Of some 83,000 tested, about 20% had one in any assay.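 For each line, cells grew in 96-well plates with the test compound present at a single concentration for 48 hours.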 Unmarked numbers belong to inactive results. Calls of active or inactive are those of the source. The calls were made as follows: active = growth percent below 10; inactive = the rest.

The molecules below were run on SK-MEL-5 melanoma (assay: NCI-60 one-dose screen, 48 h (100 = growth as untreated, 0 = no growth, -100 = all killed)). Conditions: 10 µM.

Compound	growth
COc1cc(-c2nn3c(/C=C4/C(=O)Nc5ccccc54)c(-c4ccc(C)cc4)nc3s2)cc(OC)c1OC	12.2%
CCCCC/C=C/C(=O)CCc1ccc(O)c(OC)c1	97.7%
Cc1c(Cl)cccc1NC(=O)c1sc2nc3c(cc2c1N)C(=O)CCC3	9.76% (active)
CSc1cc(SC)ncn1	104%
O=C(Nc1ccc(CN2CCc3nc4cc(O)c(O)cc4cc32)cc1)c1ccc(Cl)c(Cl)c1	90.7%
COc1ccc(-c2cc(/C=C/C(=O)c3cc(OC)c(OC)c(OC)c3)[nH]n2)cc1OC	27.4%
O=C1NC(=O)N(Cc2ccccc2)CC1Br (centres undefined)	77.5%
O=C(Nc1ccncc1)C(=O)c1cn(S(=O)(=O)c2cccc(Cl)c2)c2ccccc12	51.7%
CCOC(=O)C(=Cc1ccc(Br)cc1)C(=O)OCC	-47.9% (active)
COc1cc(-c2cc(/C=C3\C(=O)Nc4ccc(Cl)cc43)[nH]n2)cc(OC)c1OC	-68.8% (active)
CC(C)(C)NC/C(=C\c1ccccc1)C(=O)c1ccccc1	-66.9% (active)
Cc1cc(N(CCCNc2ccnc3cc(Cl)ccc23)Cc2cccs2)nc(Cl)n1	-14.9% (active)
Nc1nc(N)c2c(ccc3nccc32)[nH]1	41.2%
CCCC(F)C(=O)O (centres undefined)	105%
Cn1c(N)c(N=Nc2ccc(S(=O)(=O)Nc3nccs3)cc2)c(=O)n(C)c1=O	104%
COc1cc(-c2cc(/C=C/C(=O)c3ccc(Cl)c(Cl)c3)[nH]n2)cc(OC)c1OC	84.1%
Nc1ccccc1NC(=O)CCCCC(=O)Nc1ccc2c(c1)/C(=C/c1ccc[nH]1)C(=O)N2	87.7%
COc1cc(-c2cc(/C=C/C(=O)c3ccc(N)cc3)[nH]n2)cc(OC)c1OC	11.8%
O=C(O)CC(Cl)C(Cl)CC(=O)O (centres undefined)	108%
Nc1nc(N)c(NC(=O)CNc2ccc(C(=O)O)cc2)c(N)n1	103%

Compound	growth
COc1ccc(/C=C2/CN(CCC#N)C/C(=C\c3ccc(OC)cc3)C2=O)cc1	-0.858% (active)
CCCCCC(=O)c1ccc(OCCCN2CCN(C(=O)OCC)CC2)cc1	63.7%
O=C(Nc1ccc(Cl)c(Cl)c1)Nc1c(Oc2ccc(Cl)c(Cl)c2)ccc(Cl)c1S(=O)(=O)O	7.15% (active)
COc1cc(/C=C2\CCCC3=C2N=C2SC=NN2C3c2cc(OC)c(OC)c(OC)c2)cc(OC)c1OC (centres undefined)	16.3%
CCC(=O)N1C/C(=C/c2ccc(OC)cc2)C(=O)/C(=C/c2ccc(OC)cc2)C1	15.7%
O=C(c1ccc(Cl)cc1Cl)N1CCOCC1	96.3%
O=C(CC(C(=O)c1ccccc1)N1CCOCC1)c1ccccc1 (centres undefined)	95.5%
COc1ccc2c(c1)O/C(=C\c1ccc([N+](=O)[O-])o1)C2=O	13%
COc1cc(Cl)cc(-c2nn(-c3cccc(NC(=O)Nc4cc(C(F)(F)F)cc(C(F)(F)F)c4)c3)cc2-c2ccncc2)c1	-79.4% (active)
CCCCCCCCCCCCCCCCN(C(C)c1ccccc1)S(=O)(=O)c1ccc(OC)c(N)c1 (centres undefined)	109%
C#Cc1ccc(-n2c(/C=C/c3ccc4ccccc4c3)nc3ncccc3c2=O)cc1	-90.3% (active)
CCN(CC)CCNC(=O)c1ccc(NC(C)=O)cc1	103%
COc1cc(C(=O)/C=C/c2cc(-c3cc(OC)c(OC)c(OC)c3)n[nH]2)cc(OC)c1OC	21.3%
COc1cc(C)ccc1C(=O)c1ccc(C)cc1OC	25.9%
O=C(Nc1cccc(Br)c1)c1cc(=O)[nH]c2ccccc12	95.5%
N=C(N)c1ccc(-c2ccc(-c3cccs3)o2)cc1	44.6%
CC(=O)N1C/C(=C/c2ccc(Cl)cc2)C(=O)/C(=C/c2ccc(Cl)cc2)C1	-52.1% (active)
Cc1ccc(C(=O)Nc2cccc(F)c2)cc1NC(=O)C1(c2ncnc3[nH]ccc23)CC1	74.3%
COc1ccc(OC)c(NC(=O)c2sc3nc4c(cc3c2N)C(=O)CCC4)c1	66%
